Drawing on PubChem BioAssay (NCATS), this text covers Potency, max response and outcome for 39 compounds.

Results filed as inconclusive are left out. Calls of active or inactive are those of the source. The call rests on the fitted dose curve; in most records, active means well fitted inhibition curve with a large enough effect; inconclusive means small, poorly fitted or top-dose-only effect; inactive means flat fitted curve, though single readings scatter.
On the % scale 0 is the no-effect control and ±100 the full control effect; potency means the concentration at half of the fitted maximal effect.

The first assay concerns HEK293. Description: Cytotoxic Profiling of Annotated Libraries Using Quantitative High-Throughput Screening (AID 1296008). Further: nearly all actives have a fitted effect of over 60% in size. To be noted: Five cell lines viability, CellTiter-Glo ATP luminescence, 48-72 h; max response: stronger effect = lower value. In outline: (§1)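 Cells exposed to compounds for 48 or 72 hr at 37 degrees Celsius. Viability read as ATP-coupled luminescence with CellTiter-Glo after 10 min at room temperature.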
(Cellular ATP, detected with luciferase, serves as a proxy for viable cell number.)
For `CC1(C)CC(=O)C2=C(C1)NC(=S)NC2c1cccc(O)c1` (stereo not given), the Potency was 1.16 µM (active).
As to `CC(=O)NC[C@H]1CN(c2ccc(N3CCN(C(=O)CO)CC3)c(F)c2)C(=O)O1`, the Potency was 13 µM (active).
In the case of `CC(O)c1cc(C(=O)N[C@@H](C)Cn2ccc(-c3ccc(C#N)c(Cl)c3)n2)n[nH]1` (stereo not given in full), the Potency was 18.4 µM (active).
In the case of `N#Cc1ccc(-c2cnc3[nH]cc(NC(=O)c4cccnc4)c3c2)cc1`, the Potency was 8.2 µM (active).
Consider `Cc1ccccc1-n1c([C@H](C)Nc2nc(N)nc3nc[nH]c23)nc2cccc(C)c2c1=O`, for which the Potency was 16.4 µM (active).
With `CC(C)(C#N)c1ccc(N2C(=O)OCc3cnc4ccc(-c5cnc6ccccc6c5)cc4c32)cc1`, the Potency is 7.31 µM (active).
For `Oc1ccc(CNc2ccccc2F)c2cccnc12`, the Potency is 18.4 µM (active).
Consider `O=C(Nc1ccc(-c2ccncc2)cc1)N[C@H](CO)c1ccccc1`, for which the max response is -14.1% (inactive).
On the same count and under the same terms, the result for `Cc1cccc2c1NC(=O)C2(c1ccc(O)cc1)c1ccc(O)cc1` reads -20.9% (inactive).
Take `C[C@@H]1O[C@@H](O[C@H]2[C@H](O[C@H]3CC[C@@]4(C)C(CC[C@]5(C)C4C=C[C@]46OC[C@@]7(CCC(C)(C)C[C@H]74)[C@@H](O)C[C@]65C)[C@]3(C)CO)O[C@H](CO)[C@@H](O)[C@@H]2O[C@@H]2O[C@H](CO)[C@@H](O[C@@H]3O[C@@H](C)[C@H](O)[C@@H](O)[C@H]3O)[C@H](O)[C@H]2O)[C@H](O)[C@H](O)[C@H]1O` (stereo not given in full): the Potency was 3.9 µM (active).
As to `O=C(NCc1cccc(O)c1)Nc1nc(-c2ccncc2)cs1`, the max response is -21.2% (inactive).
Turning to `Cc1ccc(N)cc1O`, the Potency was 43.3 µM (active).
Same read-out and setting: as for `Cc1ccc(NC(=O)Nc2cc(C(F)(F)F)ccc2F)cc1Nc1ccc2c(c1)NC(=O)/C2=C\c1ccc[nH]1`, the figure is 11.6 µM (active).
The same measure, in the same setting: the result for `CNC(=O)c1ccccc1Nc1nc(Nc2ccc3c(c2OC)CCC[C@@H](N2CCN(CCO)CC2)C3)ncc1Cl` reads 5.8 µM (active).
For `Nc1nc(Nc2ccc(S(N)(=O)=O)cc2)n(C(=S)Nc2c(F)cccc2F)n1`, the Potency is 8.2 µM (active).
With `CNC(=O)c1ccccc1Nc1cc(Nc2ccc(N3CCOCC3)cc2OC)ncc1C(F)(F)F`, the Potency is 6.51 µM (active).
On to `Cc1ccc(C(=O)N(CCCN)C(c2nc3cc(Cl)ccc3c(=O)n2Cc2ccccc2)C(C)C)cc1` (stereo not given), for which the Potency is 0.0092 µM (active).
Consider `CCN(CC)c1ccc2c(O)c(C=Nc3ccc(CC(=O)O)c(-c4c5c(nc6ccccc46)CCC(C(=O)NN)C5)c3)c(=O)oc2c1` (stereo not given), for which the Potency was 11.6 µM (active).
Turning to `C=C1C(=O)O[C@@H]2[C@H]1CCC(C)=C1CCC(=O)O[C@]12C`, the Potency was 14.6 µM (active).
Turning to `CN(C)CCCCC(=O)Nc1ccc(NC(=S)NC(=O)c2ccc(C(C)(C)C)cc2)cc1`, the Potency is 6.51 µM (active).
As to `Cc1cc(Nc2ccc(NC(=O)c3ccc(Nc4ccnc5ccccc45)cc3)cc2)nc(N)n1`, the Potency is 3.26 µM (active).
In the case of `COc1cc(O)c2c(c1)C1=CC(O)C(O)CC1(C)OC2=O` (stereo not given), the max response is -5.55% (inactive).
Consider `CNC12CC3C[C@@](C)(C1)C[C@](C)(C3)C2`, for which the max response was -16.8% (inactive).
Take `NC(=O)c1cccc2cn(-c3ccc(C4CCCNC4)cc3)nc12` (stereo not given): the Potency is 7.31 µM (active).
On to `Cc1cccc(/C=N/Nc2cc(N3CCOCC3)n3nc(-c4ccncc4)cc3n2)c1`, for which the Potency is 5.8 µM (active).
Regarding `CCS(=O)(=O)N1CCN(c2ccc(Nc3ncc(C(N)=O)c(NC4CC4)n3)cc2)CC1`, the Potency is 7.31 µM (active).

The next assay relates to KB-3-1. The assay is described as above. To be noted: Five cell lines viability, CellTiter-Glo ATP luminescence, 48-72 h; max response: stronger effect = lower value. The essentials:
as §1
Regarding `Cc1c(C(=O)Nc2ccc(N3CC(C)OC(C)C3)nc2)cccc1-c1ccc(OC(F)(F)F)cc1` (stereo not given), the max response was -28.5% (inactive).
For `CCN(CC)CCN(Cc1ccc(-c2ccc(C(F)(F)F)cc2)cc1)C(=O)Cn1c(SCc2ccc(F)cc2)nc(=O)c2c1CCC2`, the Potency was 20.6 µM (active).
As to `CC1(C)CC(NC(=O)C(=O)Nc2ccc(Br)cc2)CC(C)(C)N1`, the Potency is 4.61 µM (active).
On to `Cn1cc(S(=O)(=O)c2ccc(Cl)cc2)c2cccc(N3CCNCC3)c21`, for which the Potency was 20.6 µM (active).
`O=C(Nc1ccc(Cl)cc1F)c1ccccc1O`: the Potency was 13 µM (active).
Turning to `O=c1[nH]ccc2cc(OC3CCNCC3)ccc12`, the result was inactive.
Turning to `Cc1ncc(CCCN(C)C)cc1Nc1ncc2c(n1)-c1ccc(C(F)(F)F)cc1NC(=S)C2`, the Potency was 0.0046 µM (active).
On the same count and under the same terms, as for `O=C(c1ccccc1)c1ccc2nc(NC(=O)c3csc(C4CCN(c5ncnc6ccsc56)CC4)n3)[nH]c2c1`, the figure is 8.2 µM (active); as for `COc1c(Nc2ncc(Cl)c(N[C@H]3[C@@H](C(N)=O)[C@@H]4C=C[C@H]3C4)n2)ccc2c1CC[C@@H](N1CCOCC1)CC2`, 18.4 µM (active).
In the case of `O=C(c1cccc(Cl)c1F)N1CCN(Cc2cccc(Nc3nccs3)n2)CC1`, the Potency is 1.16 µM (active).
As for `N#Cc1c(Oc2ccc(F)c(NC(=O)Cc3cccc(C(F)(F)F)c3)c2)ccc2nc(NC(=O)C3CC3)sc12`, the Potency was 16.4 µM (active).
`COC(=O)C1(C)c2[nH]c3ccccc3c2CCN1C(=O)CCl` (stereo not given): the Potency is 20.6 µM (active).
Turning to `COC(=O)N[C@@H](C)CNc1nccc(-c2cn(C(C)C)nc2-c2cc(Cl)cc(NS(C)(=O)=O)c2F)n1`, the max response is -3.34% (inactive).
On to `CC1(C)CC(=O)C2=C(C1)NC(=S)NC2c1cccc(O)c1` (stereo not given), for which the Potency was 0.82 µM (active).
On to `CC(=O)NC[C@H]1CN(c2ccc(N3CCN(C(=O)CO)CC3)c(F)c2)C(=O)O1`, for which the max response was -17.1% (inactive).
On to `CC(O)c1cc(C(=O)N[C@@H](C)Cn2ccc(-c3ccc(C#N)c(Cl)c3)n2)n[nH]1` (stereo not given in full), for which the max response is -27.8% (inactive).
For the compound `N#Cc1ccc(-c2cnc3[nH]cc(NC(=O)c4cccnc4)c3c2)cc1`, the max response is -24.8% (inactive).
Still for that read-out and setting: the result for `Cc1ccccc1-n1c([C@H](C)Nc2nc(N)nc3nc[nH]c23)nc2cccc(C)c2c1=O` reads -12.5% (inactive).
With `CC(C)(C#N)c1ccc(N2C(=O)OCc3cnc4ccc(-c5cnc6ccccc6c5)cc4c32)cc1`, the Potency is 6.51 µM (active).
With `Oc1ccc(CNc2ccccc2F)c2cccnc12`, the Potency is 5.8 µM (active).
As for `O=C(Nc1ccc(-c2ccncc2)cc1)N[C@H](CO)c1ccccc1`, the call was inactive.
Take `Cc1cccc2c1NC(=O)C2(c1ccc(O)cc1)c1ccc(O)cc1`: the max response was -4.45% (inactive).
Take `C[C@@H]1O[C@@H](O[C@H]2[C@H](O[C@H]3CC[C@@]4(C)C(CC[C@]5(C)C4C=C[C@]46OC[C@@]7(CCC(C)(C)C[C@H]74)[C@@H](O)C[C@]65C)[C@]3(C)CO)O[C@H](CO)[C@@H](O)[C@@H]2O[C@@H]2O[C@H](CO)[C@@H](O[C@@H]3O[C@@H](C)[C@H](O)[C@@H](O)[C@H]3O)[C@H](O)[C@H]2O)[C@H](O)[C@H](O)[C@H]1O` (stereo not given in full): the max response was -30.1% (inactive).
Still for that read-out and setting: the result for `O=C(NCc1cccc(O)c1)Nc1nc(-c2ccncc2)cs1` reads -3.25% (inactive); that for `Cc1ccc(N)cc1O`, -6.12% (inactive).
As to `Cc1ccc(NC(=O)Nc2cc(C(F)(F)F)ccc2F)cc1Nc1ccc2c(c1)NC(=O)/C2=C\c1ccc[nH]1`, the Potency was 20.6 µM (active).
The same measure, in the same setting: as for `CNC(=O)c1ccccc1Nc1nc(Nc2ccc3c(c2OC)CCC[C@@H](N2CCN(CCO)CC2)C3)ncc1Cl`, the figure is 13 µM (active); as for `Nc1nc(Nc2ccc(S(N)(=O)=O)cc2)n(C(=S)Nc2c(F)cccc2F)n1`, 1.3 µM (active).
For `CNC(=O)c1ccccc1Nc1cc(Nc2ccc(N3CCOCC3)cc2OC)ncc1C(F)(F)F`, the max response was -12.1% (inactive).
Consider `Cc1ccc(C(=O)N(CCCN)C(c2nc3cc(Cl)ccc3c(=O)n2Cc2ccccc2)C(C)C)cc1` (stereo not given), for which the Potency is 0.0082 µM (active).
On to `CCN(CC)c1ccc2c(O)c(C=Nc3ccc(CC(=O)O)c(-c4c5c(nc6ccccc46)CCC(C(=O)NN)C5)c3)c(=O)oc2c1` (stereo not given), for which the Potency is 5.8 µM (active).
As to `C=C1C(=O)O[C@@H]2[C@H]1CCC(C)=C1CCC(=O)O[C@]12C`, the max response is -23.5% (inactive).
`CN(C)CCCCC(=O)Nc1ccc(NC(=S)NC(=O)c2ccc(C(C)(C)C)cc2)cc1`: the Potency is 14.6 µM (active).
Consider `Cc1cc(Nc2ccc(NC(=O)c3ccc(Nc4ccnc5ccccc45)cc3)cc2)nc(N)n1`, for which the Potency was 4.61 µM (active).
Regarding `COc1cc(O)c2c(c1)C1=CC(O)C(O)CC1(C)OC2=O` (stereo not given), the result was inactive.
For `CNC12CC3C[C@@](C)(C1)C[C@](C)(C3)C2`, the call was inactive.
Regarding `NC(=O)c1cccc2cn(-c3ccc(C4CCCNC4)cc3)nc12` (stereo not given), the max response was -7.35% (inactive).
For the compound `Cc1cccc(/C=N/Nc2cc(N3CCOCC3)n3nc(-c4ccncc4)cc3n2)c1`, the max response was -17.8% (inactive).
For the compound `CCS(=O)(=O)N1CCN(c2ccc(Nc3ncc(C(N)=O)c(NC4CC4)n3)cc2)CC1`, the Potency is 5.17 µM (active).
